Assay results published in the supplement of paper PMC6555819.

Experiments:
Assay in all cases: PBM binding z-score (relative to random genomic background probes); higher = stronger binding; sequences stand for … in GC…GCGATTGACAGCGTAGAATGAAGG
[1] = system: PPARg:RXRa DBDmut IVT, anti-RXR (DBD mutation: RXRa K156A/R161A, NR concentration 270 nM, RXRa partner concentration 90 nM)
How it was run: (§1)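 On custom Agilent 4×180K arrays, double-stranded probes with 34-nt variable regions carried direct-repeat seeds, single-nucleotide variants, half-site ablations or random human genomic background. Ligand-free nuclear receptor dimers were applied for 1 h, and binding was read with antibodies against each partner (one per run). Binding z-scores come from regression-normalized fluorescence, with the random background probes as reference.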

[2] = system: PPARg:RXRa IVT, anti-PPARg (NR concentration 270 nM, RXRa partner concentration 90 nM)
How it was run: as §1

[3] = system: PPARg DBDmut:RXRa IVT, anti-PPARg (DBD mutation: PPARg1 K132A/R137A, NR concentration 270 nM, RXRa partner concentration 90 nM)
How it was run: as §1

[4] = system: PPARg DBDmut IVT, anti-PPARg (DBD mutation: PPARg1 K132A/R137A, NR concentration 270 nM)
How it was run: as §1

[5] = system: PPARg homodimer (NR concentration 180 nM)
How it was run: as §1

[6] = system: PXR:RXRa (NR concentration 270 nM, RXRa partner concentration 90 nM)
How it was run: as §1

[7] = system: PXR homodimer (NR concentration 270 nM)
How it was run: as §1

[8] = system: RARa:RXR (NR concentration 270 nM, RXRa partner concentration 90 nM)
How it was run: as §1

[9] = system: RARa homodimer (NR concentration 270 nM)
How it was run: as §1

[10] = system: RARb:RXRa (NR concentration 270 nM, RXRa partner concentration 90 nM)
How it was run: as §1

Sequence | PBM binding z-score [1] | PBM binding z-score [2] | PBM binding z-score [3] | PBM binding z-score [4] | PBM binding z-score [5] | PBM binding z-score [6] | PBM binding z-score [7] | PBM binding z-score [8] | PBM binding z-score [9] | PBM binding z-score [10]
TCATATAGGTAATACAGGTGAAAGGCGGCATCTA | 4.33 | 3.42 | 1.73 | 1.03 | 1.29 | 1.04 | 0.592 | 1.33 | 1.69 | 0.697
TAGCCTAGATCATTCAGGGGCCAGTATAGAAAGC | 1.21 | 1.03 | -0.343 | 0.115 | -0.77 | -0.495 | -0.234 | 0.0251 | -0.596 | 0.0871
CCTATTAGTTTACCATAAGGGCAACCGAAGCTCG | 0.246 | 0.459 | 0.256 | 1.25 | 1.47 | 0.681 | 1.08 | 0.819 | 1.51 | 1.6
ATATGTAGGGTATCGGGTCATTCAGTTTGCGCAT | 6.53 | 6.58 | 2.46 | 2.33 | 2.08 | 3.66 | 7.07 | 2.95 | 0.891 | 2.09
GCCACTGGGGCATCAGCAGGTTACCATAACTTAA | 4.53 | 4.92 | -0.157 | -0.59 | 0.0359 | -0.0612 | -0.589 | 0.475 | -0.576 | 0.955
AATACAGGGTCACTACGCCAGAGTAGGTACGAAT | 2.98 | 4.51 | 2.04 | 1.71 | 2.16 | 3.28 | 0.564 | 4.53 | 1.63 | 4.17
AGATTGAGGTTAAGATCAGGGAAACAGAATACAT | 2.1 | 2.29 | 1.37 | 1.38 | 1.06 | 1.3 | 0.986 | 1.87 | 1.33 | 2.08
GCTAGCAGGCCATTTGGGCCACTCAATGACGGGC | 0.571 | 0.308 | -1.6 | -2.1 | -1.14 | -0.943 | -1.18 | -1.05 | -0.661 | -0.143
CGAACTAGGTCATTGGCAGGACAGTGAATAGTAA | 8.14 | 8.31 | 3.04 | 0.566 | 1.51 | 1.61 | -0.0888 | 2.11 | 0.516 | 3.71
AGTCAAAGTTCACTAGGTAACCTAAGATTCAGCT | 3.06 | 5.17 | 0.689 | 0.943 | 2.98 | 4.37 | 4.07 | 3.78 | 1.73 | 4.7
GCTAGTTGGTCAGTAAAAGGTCACATACCGGTCG | 1.23 | 2.96 | 0.372 | 0.203 | 6.37 | 4.88 | 0.988 | 5.66 | 3.62 | 4.23
TAGCCTAGGTCATGCAGGCCAGTATAGTGTCGGC | 1.84 | 2.9 | 0.61 | 0.0782 | 1.52 | 1.77 | -0.409 | 2.37 | -0.161 | 3.66
GATACAGGGTCAAGGCCACAGTACGCGTATTGAT | 2.24 | 4.31 | 0.644 | 0.508 | 2.25 | 4.14 | 0.451 | 4.64 | 0.787 | 4.67
CCTCGGGGGACAGAAGGTCAGAGCTGTCCGCTTT | 0.436 | 1.38 | 1.67 | -0.683 | 1.59 | 2.99 | 0.0976 | 3.08 | -0.112 | 3.34
CAGCGTAGGTCAGGGCCAGTATAGGAGGAACGTT | 0.838 | 1.03 | -0.58 | -1.66 | 0.304 | 0.605 | -0.644 | 1.04 | 0.00652 | 3.43
CATACTAGGTCACAGAGGTCAAAGTCCGTGCGTA | 7.7 | 8.21 | 1.7 | 0.913 | 4.99 | 6.49 | 11.3 | 6.62 | 2.6 | 5.27
AGTCAAAGTTCATCTAGGTAACTTAAGATATGCT | 1.01 | 3.43 | 1.87 | 1.38 | 4.01 | 5.28 | 7.67 | 3.91 | 1.85 | 4.6
AGAATGAGGTTATAAAGATCAGGGAATTGCGGTC | 2.13 | 2.04 | 0.947 | 0.696 | 1.14 | 1.2 | 0.572 | 1.58 | 0.211 | 1.32
GCTGCTAGGCCAGGTTGGTCAGCTAACGGGTACG | -0.104 | -0.575 | -1.57 | -1.24 | -1.2 | -1.06 | -0.918 | -0.979 | -0.954 | 0.166
TCGTGTAGATCAACAGGAGGTTAAGAAAGATCGA | 0.943 | 0.0646 | 0.363 | -0.42 | 0.211 | 0.488 | -0.663 | 1.06 | -0.074 | 0.441
ATCGAAAGATCGACGAGGTGAGTATACACCGTTT | -0.646 | 0.27 | 0.0625 | 0.447 | -0.719 | -0.123 | 0.0422 | 0.105 | -0.0578 | -0.0508
AATACAGGGTCATCGTAGGCCAGAGGACGCACAG | 2.45 | 4.1 | 1.52 | 0.83 | 2 | 4.85 | 0.696 | 4.98 | 0.699 | 4.41
GGAACGAGGGCAAAGATGATAGCATCTGTCGACG | 3.87 | 3.02 | -0.58 | 0.0962 | 0.289 | 0.215 | -0.309 | 0.189 | -0.373 | 1.98
